{"source": "the supplement of paper PMC9948646"}
{"system": "gramicidin D channels in DC22:1PC lipid vesicles (bilayer-modifying potency)", "experiment": "initial Tl+ fluorescence quench rate relative to no-drug control (NormRate, gramicidin monomer-dimer shift) (ratio (fold of control)); higher = stronger bilayer-modifying effect (equilibrium shifted toward conducting dimers), active = 1.5 or more", "conditions": "10 µM; lipid concentration 50 µM; temperature: 25 °C", "experimental": "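Stopped-flow fluorescence quench assay: ANTS-loaded DC22:1PC large unilamellar vesicles doped with gramicidin D (1:2000), 50 µM lipid, equilibrated 10 min with 10 µM drug (0.1% DMSO), mixed with Tl+ quench buffer at 25°C. Initial quench rate (Tl+ influx) was fitted with a modified stretched exponential and normalised to the no-drug control rate (NormRate); duplicates from two independent LUV preparations (triplicates for 7 drugs).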"}
{"smiles": "Cc1ccc2cc([C@@H]3NC(=O)c4ccccc4N3)c(Cl)nc2c1", "initial Tl+ fluorescence quench rate": "1.08 (inactive)"}
{"smiles": "Nc1ncc(-c2ccc(C(F)(F)F)nc2)cc1-c1ccc(C(F)(F)F)nc1", "initial Tl+ fluorescence quench rate": "1.08 (inactive)"}
{"smiles": "CC(C)/N=c1\\cc2n(-c3ccc(Cl)cc3)c3ccccc3nc-2cc1Nc1ccc(Cl)cc1", "initial Tl+ fluorescence quench rate": "5.63 (active)"}
{"smiles": "Cc1nc2ccccn2c1C(=O)NCc1ccc(Cl)cc1", "initial Tl+ fluorescence quench rate": "1.17 (inactive)"}
{"smiles": "FC(F)(F)c1cc(NCCc2ccccc2)nc(-c2ccccn2)n1", "initial Tl+ fluorescence quench rate": "1.31 (inactive)"}
{"smiles": "Cc1ccc(-c2cc(C(=O)Nc3cccnc3)c3cc(Br)ccc3n2)cc1", "initial Tl+ fluorescence quench rate": "2.5 (active)"}
{"smiles": "O=C(NC1=NCCS1)c1sc2cc(F)ccc2c1Cl", "initial Tl+ fluorescence quench rate": "1.06 (inactive)"}
{"smiles": "CCc1ccc([C@@H]2C[C@H](C(F)(F)F)n3ncc(C(=O)NCc4ccc(OC)cc4)c3N2)cc1", "initial Tl+ fluorescence quench rate": "4.55 (active)"}
{"smiles": "COc1ccc(Cn2cnc3c(-c4ccco4)nc(Cl)nc32)cc1", "initial Tl+ fluorescence quench rate": "1.59 (active)"}
{"smiles": "COc1cc2ncnc(NC3CCN(Cc4ccccc4)CC3)c2cc1OC", "initial Tl+ fluorescence quench rate": "1.04 (inactive)"}
{"smiles": "CCOc1ccc(-c2nc(NC(=O)CS(=O)(=O)c3ccccc3)sc2C)cc1", "initial Tl+ fluorescence quench rate": "3.58 (active)"}
{"smiles": "COc1ccc(C2(C(=O)Nc3ccc(Br)cc3)CCCC2)cc1", "initial Tl+ fluorescence quench rate": "1.14 (inactive)"}
{"smiles": "CS(=O)(=O)c1ccccc1C(=O)N(Cc1ccccc1)c1ccccc1", "initial Tl+ fluorescence quench rate": "1.09 (inactive)"}
{"smiles": "Cc1cc(NC(=O)c2ccc(S(=O)(=O)N(Cc3ccccc3)C(C)C)cc2)no1", "initial Tl+ fluorescence quench rate": "1.14 (inactive)"}
{"smiles": "COc1ccc(N(CCc2cccc(C)n2)C(=O)C2CCCCC2)cc1", "initial Tl+ fluorescence quench rate": "1.41 (inactive)"}
{"smiles": "FC(F)(F)c1nnc2ccc(Cl)nn12", "initial Tl+ fluorescence quench rate": "1.02 (inactive)"}
{"smiles": "Clc1ccc(CN2CCN(C3=NCCN3)CC2)cc1Cl", "initial Tl+ fluorescence quench rate": "1.2 (inactive)"}
{"smiles": "CCN(CC)C(=O)N1CCN(C)CC1", "initial Tl+ fluorescence quench rate": "1.1 (inactive)"}
{"smiles": "CCCCS(=O)(=O)Nc1ccc2cnn(C)c2c1", "initial Tl+ fluorescence quench rate": "1.36 (inactive)"}
{"smiles": "CCN(CC)CCCN1CCN(C(=O)c2cccc(-c3noc(C(F)(F)F)n3)c2)CC1", "initial Tl+ fluorescence quench rate": "1.25 (inactive)"}
{"smiles": "COC(=O)c1c(NC(=O)c2c(F)c(F)c(F)c(F)c2F)sc2c1CCCCC2", "initial Tl+ fluorescence quench rate": "1.72 (active)"}
{"smiles": "Clc1ccc(CCNc2cc(-c3ccccc3)nc3ncnn23)cc1", "initial Tl+ fluorescence quench rate": "1.3 (inactive)"}
{"smiles": "CC(C)(C)n1nc(-c2ccccc2)c2c(N)ncnc21", "initial Tl+ fluorescence quench rate": "1.03 (inactive)"}
{"smiles": "CCCn1c(NC(=O)c2ccc3ccccc3n2)nc2ccccc21", "initial Tl+ fluorescence quench rate": "1.4 (inactive)"}
{"smiles": "NCC(=O)N1CCn2c(nc(-c3ccccc3)c2Nc2ccc3c(c2)OCO3)C1", "initial Tl+ fluorescence quench rate": "1.36 (inactive)"}
{"smiles": "CC(C)n1ncc2c(C(=O)NC[C@H](c3cccs3)N3CCOCC3)cc(-c3ccccc3)nc21", "initial Tl+ fluorescence quench rate": "2.74 (active)"}
{"smiles": "O=C(Nc1ccc2c(c1)B(O)OC2)c1ccccc1C(F)(F)F", "initial Tl+ fluorescence quench rate": "1.06 (inactive)"}
{"smiles": "CC(C)(C)n1nc(Cc2cccc3ccccc23)c2c(N)ncnc21", "initial Tl+ fluorescence quench rate": "2.86 (active)"}
{"smiles": "Cc1cccc(NC(=O)c2cc(S(=O)(=O)N(C)c3ccc(F)cc3)ccc2Cl)n1", "initial Tl+ fluorescence quench rate": "1.5 (active)"}
{"smiles": "CC[P](CC)(CC)=[Au][S][C@H]1O[C@@H](COC(C)=O)[C@H](OC(C)=O)[C@@H](OC(C)=O)[C@@H]1OC(C)=O", "initial Tl+ fluorescence quench rate": "1.07 (inactive)"}
{"smiles": "O=C(NCCN1CCCC1)c1cc(NCCN2CCOCC2)nc2ccc(Cl)cc12", "initial Tl+ fluorescence quench rate": "1.15 (inactive)"}
{"smiles": "Cc1cc(OCC(=O)NCc2ccccc2)c2cc(Br)ccc2n1", "initial Tl+ fluorescence quench rate": "1.45 (inactive)"}
{"smiles": "CCCCc1ccc(NC(=O)Nc2ccc(O[C@H]3CCCC[C@@H]3N(C)c3ccccc3)c(F)c2)cc1", "initial Tl+ fluorescence quench rate": "1.35 (inactive)"}
{"smiles": "COc1ccc(C2=NN(C3CCCCCC3)C(=O)C2(C)C)cc1OCCCCOc1ccc(-c2nn[nH]n2)cc1", "initial Tl+ fluorescence quench rate": "9.05 (active)"}
{"smiles": "O=C(NCCc1ccn(-c2ccccc2)n1)C1CCCCC1", "initial Tl+ fluorescence quench rate": "1.05 (inactive)"}
{"smiles": "COc1ccc(-c2cnc3cnc(-c4cccc(OC(C)C)c4)cn23)cc1", "initial Tl+ fluorescence quench rate": "2.01 (active)"}
{"smiles": "O=C1COCc2ccc(Br)cc2N1Cc1ccc(C(F)(F)F)cc1", "initial Tl+ fluorescence quench rate": "1.55 (active)"}
{"smiles": "Nc1nccc2ccc(-c3ccc4nccn4c3)cc12", "initial Tl+ fluorescence quench rate": "1.17 (inactive)"}
